ELG1 DNA repair: blocks ELG1-dependent DNA repair in HEK293T cells; HEK293T ELG1-luciferase reporter, luminescence, 16 h; DNA damage induced by 5-fluorouridine; Potency, µM (doses to about 46.1 µM), without a hit: at the top dose activity change, negative = inhibition, actives largely listed as inhibitors; hit rate 2.3% among 330,000; also: % is scaled to controls: 0 for no effect and ±100 for the full control effect; nearly all actives have a fitted effect of over 55% in size
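DMSO vehicle served as the neutral condition. Each well held 2,000 cells given 5-fluorouridine plus compound; after 16 hr at 37 °C/5% CO2, ONE-Glo was added and luciferase measured 30 min later.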
KB-3-1 cytotox: kills parental KB-3-1 adenocarcinoma cells. KB-3-1 viability, CellTiter-Glo ATP luminescence, 72 h. Potency, µM (series often up to 46.1 µM), hits mostly cytotoxic. hit rate 1.4% among 400,000; also: % is scaled to controls: 0 for no effect and ±100 for the full control effect; nearly all actives have a fitted effect of over 60% in size
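Screening of KB-3-1 cells (DMEM, 10% FBS, phenol-red free) ran from lowest to highest compound concentration; after 72 h at 37 °C viability was read luminescently and curves fitted.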
SW480 rereplic: inducers of DNA re-replication in SW480 colon cancer cells; SW480 DNA re-replication, Hoechst DNA content imaging, 48 h; Potency, µM (series often up to 46.1 µM), for the others: at the top dose re-replication activation, actives largely listed as activators; hit rate 1.8% among 340,000; also: % of control where 0% means no effect; nearly all actives have a fitted effect of over 55% in size
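Treated cells incubate 48 hr (37 C, 5% CO2), are stained 40 min with Hoechst, and nuclear fluorescence is enumerated; a rise in nuclei with high DNA signal marks re-replication.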
KB-V1 cytotox: kills drug-selected multidrug resistant KB-V1 cells; AID 1347076; Potency, µM (top dose mostly 46.1 µM), most hits filed as cytotoxic; hit rate 3.4% among 400,000; KB-V1 MDR cells viability, CellTiter-Glo, 72 h; also: % is scaled to controls: 0 for no effect and ±100 for the full control effect; nearly all actives have a fitted effect of over 60% in size
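qHTS viability screen in drug-selected KB-V1 MDR cells: 72 h compound treatment at 37 degrees C, ATP luminescence end point.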
MCF10A rereplic: induces DNA re-replication in MCF 10a normal breast cells | MCF 10A DNA re-replication, Hoechst nuclear intensity, 48 h | AID 624296 | hit rate 2.9% among 350,000 | Potency, µM (doses to about 46.1 µM), for the others: at the highest dose activity, positive = re-replication, most hits filed as activators; also: % of control where 0% means no effect; nearly all actives have a fitted effect of over 50% in size
Numbers without * were called inactive; i = inactive; ? = inconclusive; / = no result shown; ! = not active in a repeat; [ ] = remark or other dose. Most compounds without a hit are left out; they make up all but 8.2% or so of the library. Calls follow the shape of the dose curve; as a rule, active = well fitted curve in the direction sought with a large enough effect; inconclusive = small, poorly fitted or top-dose-only effect, or another doubt; inactive = no such curve, though single readings can be large; an effect the other way counts as inactive or inconclusive. Potency is read from the fitted curve at half-maximal effect.

SMILES | ELG1 DNA repair | KB-3-1 cytotox | SW480 rereplic | KB-V1 cytotox | MCF10A rereplic
Cc1cc(NC(=O)CSc2nnc(CNC(=O)c3c(F)cccc3F)o2)no1 | -1.7% | i | -30.8% | ? | 1.7%
CCOc1ccc(NC(=O)c2ccc3c(=O)n4c(nc3c2)CCCCC4)cc1 | -25.5% | ? | -5.1% | ? | 9.1%
CCCOc1cc(C)c(S(=O)(=O)N2CCOCC2)cc1C | 9.8% | / | -1.3% | / | 5.3%
Cc1cccn2cc(CSc3ccccc3N)nc12 | ? | i | 2.1% | 13µM* | 2.6%
CCOc1ccc(/C=C2/Sc3ccc(C(=O)N4CCOCC4)cc3N(C)C2=O)cc1OC | 8.2µM* | i | ? | ? | ?
O=C1C2C3C=CC(C3)C2C(=O)N1c1n[nH]c(CCc2ccccc2)n1 (centres undefined) | 12.1% | i | -4.4% | i | 5.7%
Cc1sc2nc3c4ccccc4c(NCc4ccco4)nn3c(=O)c2c1C | ? | i | 4.61µM* | i | 2.59µM*
Nc1nc2ccccc2cc1C(=O)NCc1cccs1 | / | i | / | 16.4µM* | /
N#CC1=C(N)Oc2cc(N)ccc2C1c1ccc(F)cc1F (centres undefined) | ? | ? | 23.1µM* | ? | 20.6µM*
COc1ccc(C(=O)c2ccc(N3CCN(C(=O)c4ccc(F)cc4)CC3)c(F)c2)cc1Br | 20.6µM* | ? | -0.2%[9.22 µM] | i | ?
O=C(CN(C1CC1)S(=O)(=O)c1ccc(S(=O)(=O)NC2CCCCC2)cc1)Nc1ccccc1 | ? | ? | ? | i | 9.1%
CC(=O)Nc1ccc(NC(=O)C(C)OC(=O)/C(C#N)=C/c2ccc(N(C)C)cc2)cc1 (centres undefined) | ? | i | -5.9% | i | 11.5%
COc1ccccc1C(=O)Nc1nc2ccc(S(=O)(=O)N3CCCC3)cc2s1 | / | i | / | ? | /
Cc1ccc(Cl)cc1-c1cc(C(=O)N2CCN(c3ccncc3)CC2)[nH]n1 | / | i | / | i | /
O=C(COC(=O)C1(c2ccccc2F)CCCC1)N1CCc2ccccc21 | ? | i | 2.3% | i | -4.8%
CCc1nc(N2CCCC(C)C2)c2oc3ccccc3c2n1 (centres undefined) | ? | ? | 20.4% | 5.17µM* | ?
COc1ccccc1CNC(=O)CCn1c(=O)c2ccccc2n(CC(=O)Nc2ccc(C)cc2Cl)c1=O | / | i | / | i | /
c1ccc(CSc2ccc3nnc(-c4cccnc4)n3n2)cc1 | 0.0% | i | -10.4% | 18.4µM* | 2.4%
CCOc1ccc(NC(=O)CN(C)C(=O)c2cn(-c3ccc(F)cc3)nc2-c2cccc(OC)c2)cc1OCC | 9.2µM* | i | 1.4% | ? | ?
O=C(Nc1cccc(-c2cn3ccccc3n2)c1)c1cccc(Cl)c1 | ? | i | 21.4% | 9.2µM* | ?
Cc1nc2ncnn2c(C)c1CCC(=O)NCc1ccccc1Cl | / | i | / | ? | /
CCOC(=O)C1=C(NC(=S)NC(=O)c2ccccc2)c2ccccc2CC1C(C)C (centres undefined) | -1.6% | ? | ? | ? | ?
CC1(C)Cc2c(sc3nc[nH]c(=O)c23)CO1 | 8.5% | i | 5.17µM* | i | -9.9%
CCn1c(=O)[nH]c(=O)c2c(N)c(C(=O)c3ccccc3OC)sc21 | -21.1% | i | -32.4% | 23.1µM* | 1.0%
O=C(CCn1c(=O)c2ccccc2n(Cc2cccc(F)c2)c1=O)NCc1ccc2c(c1)OCO2 | / | i | / | i | /
SMILES | ELG1 DNA repair | KB-3-1 cytotox | SW480 rereplic | KB-V1 cytotox | MCF10A rereplic
CN(C)S(=O)(=O)N1CCC(Oc2cccc(C(=O)NC3CCCCC3)c2)CC1 | -17.1% | i | ? | ? | 14.3%
CC(=O)N1CCC2(CC1)CC(=O)c1cc(OCC(=O)N3CCOCC3)ccc1O2 | 2.2% | i | 20.6µM* | i | 7.3%
CCC(C(=O)Nc1ccc(C(=O)Nc2ccccc2C(=O)O)cc1)c1ccccc1 (centres undefined) | 7.2% | i | -4.8% | i | -3.0%
CCN(CC)C(=O)[C@H]1C[C@H](CC(=O)NCCc2ccccn2)C(=O)N2CCc3c([nH]c4cc(CCC(=O)N(C)C)ccc34)[C@]12C | ? | i | 3.1%[9.22 µM] | i | 1.0%
CC(=O)Nc1ccc2c(=O)n(-c3ccccc3)sc2c1 | / | i | / | i | /
COc1cc(C2C3=C(COC3=O)Oc3cc4c(cc32)OCO4)cc(OC)c1OC (centres undefined) | / | 0.581µM* | 0.13µM* | 0.103µM*! | 0.231µM*
Cc1cc(C)cc(N2C(=O)CC(N3CCOCC3)C2=O)c1 (centres undefined) | -5.2% | i | 22.4% | i | 18.4µM*
Cc1ccc(-c2ccnc3cc(C)nn23)cc1 | 1.1% | i | 0.6% | i | -10.4%
Cc1ccc(N2C(=O)CN(Cc3cccs3)C2=S)cc1C | 6.2% | i | 6.2% | i | -1.5%
COc1ccc(Cn2c(NCC(C)C)nc3c2c(=O)n(C)c(=O)n3C)cc1 | / | i | / | i | /
O=C(COc1ccccc1C(=O)Nc1ccccc1)Nc1ccccc1Br | / | i | / | i | /
CCOC(=O)C1=C(CN2CCCCC2)NC(=O)NC1c1cc(C)ccc1C (centres undefined) | -0.8% | i | -0.6% | 10.3µM*! | 5.0%
C=CCN1CC(c2nc3ccccc3n2Cc2ccccc2)CC1=O (centres undefined) | 13.2% | i | -2.3% | 11.6µM* | 11.3%
Cc1ccc(S(=O)(=O)N2C(=O)c3cccc4cccc2c34)cc1 | ? | ? | ? | i | 9.2µM*
N#Cc1sc2nccc(Nc3ccccc3)c2c1N | / | i | 23.1µM* | i | ?
COC(=O)c1ccc(C)c(NS(=O)(=O)c2ccc3c(c2)OCCO3)c1 | ? | 2.31µM* | -1.5% | 1.16µM* | 0.0%
Cc1ccc2nc(-c3ccc4c(c3)OCCO4)cn2c1 | ? | 3.66µM* | 2.59µM* | ? | 5.8µM*
CCOC(=O)N1CCN(CCC(=O)c2ccc(Br)cc2)CC1 | 14.5% | i | ? | i | ?
COc1ccc(-c2nc(-c3ccc4c(c3)OCO4)[nH]c2-c2ccc(OC)cc2)cc1 | 18.4µM* | i | ? | 20.6µM* | ?
CC(C)c1ccc(-c2noc(C3CCCN(C(=O)c4ccc(F)cc4F)C3)n2)cc1 (centres undefined) | 24.9% | ? | ? | ? | 11.6µM*
CCOc1ccc(NC(=O)c2ccc(OCC3CCCO3)cc2)cc1S(=O)(=O)N(CC)CC (centres undefined) | ? | i | 4.2% | 2.59µM* | 2.6%
CCN(CC)CCN1CNC(=S)NC1 | / | i | / | i | /
CCc1cccc(NS(=O)(=O)c2ccc3c(c2)oc(=O)n3C)c1 | -5.1% | ? | -6.4% | 4.61µM* | 5.6%
O=C(CSc1nnc(-c2c[nH]c3ccccc23)o1)N(Cc1ccccc1)c1ccc(F)cc1 | 20.6µM* | i | -8.5% | 11.6µM* | 11.5%
C(=N\Nc1nc(Nc2ccccc2)nc(N2CCOCC2)n1)/c1c[nH]c2ccccc12 | 16.4µM* | ? | 0.82µM* | 23.1µM* | 16.4µM*

High-throughput results (PubChem)
